Hits are enriched below; roughly 1.4% of the tested compounds scored in any of these assays.
VHR inh abs – inhibitors of human VHR1 phosphatase (DUSP3); 290,000 compounds, 0.52% hits; inhibition, % at 13.3 µM; recombinant VHR phosphatase, pNPP absorbance; AID 1654; P51452; in the data active = inhibition above about 50%
Target sequence (P51452 whole entry, looked up): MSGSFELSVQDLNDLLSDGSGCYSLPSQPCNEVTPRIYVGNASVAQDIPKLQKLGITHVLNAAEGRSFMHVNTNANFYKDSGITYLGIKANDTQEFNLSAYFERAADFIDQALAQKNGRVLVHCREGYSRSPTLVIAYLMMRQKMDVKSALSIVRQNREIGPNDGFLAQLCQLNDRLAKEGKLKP
3CLpro inhibitor – SARS-CoV 3CLpro protease inhibition. 290,000 compounds, 0.14% hits. recombinant SARS-CoV 3CLpro, quenched FRET peptide cleavage. P0C6X7. inhibition, % at 6 µM; in the data active = inhibition above about 12%
PrPC surface inh – cell surface PrPC inhibition, primary TR-FRET screen; 370,000 compounds, 0.43% hits; inhibition, % at 13.8 µM; TR-FRET read-out; P04156; AID 720596; in the data active = inhibition above about 24%
Sa ugtP lethal – kills S. aureus RN4220 lacking UgtP | S. aureus RN4220 ugtP deletion, OD600 growth, 16 h | growth inhibition, % (no concentration beside the values) | 330,000 compounds, 0.54% hits | AID 1259309; in the data active = growth inhibition above about 68%
RN4220 kill – S. aureus RN4220 growth inhibition | inhibition, % (no concentration beside the values) | AID 1259311 | 330,000 compounds, 0.33% hits | OD600, 16 h; in the data active = inhibition above about 85%
BJeLR viability – kills HRASV12-expressing BJeLR cells; 300,000 compounds, 0.17% hits; BJeLR (HRASV12) viability, CellTiter-Glo ATP luminescence, 48 h; inhibition, % (no concentration beside the values); in the data active = inhibition above about 50%
Of the large screens only hits and unclear results are named; the others gave an inactive call.

CC12C(=O)N(c3nccs3)C(=O)C1(C)C1CCC2O1 (centres undefined)	none (no result: VHR inh abs, 3CLpro inhibitor, BJeLR viability)
COc1ccc(C(=O)N/N=C(\C)c2ccccn2)cc1OC	BJeLR viability 74 (no result: Sa ugtP lethal, RN4220 kill)
CC(C)OC(=O)CSc1nnc2c3ccccc3n(C)c2n1	none
Oc1ccc(CC2CNCCN2CCc2cccc(F)c2)cc1 (centres undefined)	none (no result: VHR inh abs, 3CLpro inhibitor, PrPC surface inh, BJeLR viability)
NNC(=O)c1[nH]c2ccc(Br)cc2c1-c1ccccc1	none
COc1ccc(/C=N\NC(=O)c2cccc(F)c2)cc1COc1ccccc1	BJeLR viability 54 (no result: VHR inh abs, 3CLpro inhibitor, Sa ugtP lethal, RN4220 kill)
COC(=O)C1=C(c2cccc(OCc3ccccc3)c2)CC2CCC1N2C(=O)NCc1cccc(OC)c1 (centres undefined)	none (no result: VHR inh abs, 3CLpro inhibitor, PrPC surface inh, BJeLR viability)
Cc1ccc(N2C(=O)c3ccccc3C2O)nc1 (centres undefined)	BJeLR viability 69.9 (no result: PrPC surface inh, Sa ugtP lethal, RN4220 kill)
Cc1ccc(C(=O)NCCN(C)C)c(C)c1	none
CC(=O)Nc1c2c(nn1-c1ccccc1C)CS(=O)(=O)C2	VHR inh abs 56.9
NC(=Nc1ccc(Br)cc1)c1ccccc1	VHR inh abs 51.3
C=C1C(=O)OC2C1CCC(C)C1C=CC(=O)C12C (centres undefined)	none (no result: VHR inh abs, 3CLpro inhibitor, Sa ugtP lethal, RN4220 kill, BJeLR viability)
CC=CC(=O)Nc1cccc(C2=NOC3(C2)CC(C(N)=O)N(C(=O)C(c2ccccc2)c2ccccc2)C3)c1 (centres undefined)	none (no result: VHR inh abs, 3CLpro inhibitor, PrPC surface inh, BJeLR viability)
O=C(/C=C/c1ccco1)NC(=S)Nc1ccccc1	Sa ugtP lethal 93
N#C/C(=C\c1cccc(NC(=O)c2ccccc2Cl)c1)C(=O)NCCc1ccccc1	VHR inh abs 55
O=C(Nc1nc2c(Cl)cccc2s1)c1ccc([N+](=O)[O-])o1	Sa ugtP lethal 100, RN4220 kill 100
CC(=NNC(=O)c1ccc(Cl)c(Cl)c1)c1ccccn1	none (no result: VHR inh abs, 3CLpro inhibitor, PrPC surface inh, BJeLR viability)
O=C(Nc1nnc(-c2ccccc2)o1)c1ccc(Cl)cc1	Sa ugtP lethal 99, RN4220 kill 96
COc1ccc(NC(=S)N(C(C)C)C2CCN(C(C)C)CC2)cc1Cl	VHR inh abs 52.6 (no result: PrPC surface inh, Sa ugtP lethal, RN4220 kill)
O=C(CCl)N(CCCNC(=O)C(F)(F)F)c1ccc([N+](=O)[O-])cc1	BJeLR viability 116
O=C(/C=C/c1cccs1)Nc1ccc(Br)cn1	BJeLR viability 53
COc1ccc(C(=O)c2c(C(F)(F)F)oc3c2C(=O)c2ccccc2C3=O)cc1	RN4220 kill 94.4 (no result: PrPC surface inh)
Cc1c(N)c(C)c([N+](=O)[O-])c(C)c1[N+](=O)[O-]	none
NC(=NN=Cc1ccc(-c2ccc(O)c(C(=O)O)c2)o1)N[N+](=O)[O-]	none (no result: VHR inh abs, 3CLpro inhibitor, PrPC surface inh, BJeLR viability)
O=C1NC(=S)S/C1=C\C=C\c1ccc([N+](=O)[O-])o1	Sa ugtP lethal 100.1, RN4220 kill 99.6 (no result: BJeLR viability)
Cc1cccc2c(SCC(N)=O)nc(-c3ccccc3)nc12	none
Cc1ccc(S(=O)(=O)N2C(c3ccc(Cl)cc3)CC=C(C(=O)O)C2c2ccc(F)cc2)cc1 (centres undefined)	Sa ugtP lethal 93 (no result: VHR inh abs, 3CLpro inhibitor, PrPC surface inh, BJeLR viability)
COc1ccc(Br)cc1S(=O)(=O)NCCN1CCOCC1	VHR inh abs 57
CCc1cc2cc(C)c(C)cc2nc1SCC(=O)Nc1cc(C)on1	none
CCCc1cc(=O)oc2cc(OCC(=O)Nc3ccc(S(N)(=O)=O)cc3)ccc12	VHR inh abs 57
CCOc1ccc(C(O)=C2C(=O)C(=O)N(c3nc(C)c(C)s3)C2c2ccco2)cc1 (centres undefined)	none (no result: VHR inh abs, 3CLpro inhibitor, PrPC surface inh, BJeLR viability)
CCn1cc(C(=O)O)c(=O)c2cc(F)c(N3CCN(C(=S)NC(=O)c4c(OC)cccc4OC)CC3)cc21	Sa ugtP lethal 100.2, RN4220 kill 98.4
CC(C)CC1CN=C(Nc2ccccc2)N1CCC1CCCCC1 (centres undefined)	none (no result: VHR inh abs, 3CLpro inhibitor, PrPC surface inh, BJeLR viability)
CCCCCC(O)C=CC1C(O)CC(O)C1CC=CCCCC(=O)OC (centres undefined)	none (no result: VHR inh abs, 3CLpro inhibitor, PrPC surface inh, BJeLR viability)
CCn1cc(C(=O)O)c(=O)c2cc(F)c(N3CCN(S(=O)(=O)c4ccc(NC(=O)OC)cc4)CC3)cc21	Sa ugtP lethal 99.8, RN4220 kill 97.1
Cc1ccc(OC/C(O)=C(\C#N)c2nc3ccccc3s2)cc1	Sa ugtP lethal 84
O=C(NCc1ccccc1F)Nc1ccc([N+](=O)[O-])cc1	VHR inh abs 56.4
CN(C)CCCNc1cc(C(C)(C)C)nc2c(-c3ccc(Cl)cc3)cnn12	Sa ugtP lethal 100, RN4220 kill 101
O=C(CNc1cccc2ccccc12)NN=Cc1ccc([N+](=O)[O-])o1	Sa ugtP lethal 100, RN4220 kill 99 (no result: VHR inh abs, 3CLpro inhibitor, PrPC surface inh, BJeLR viability)
CN(C)S(=O)(=O)Oc1cccc(C(=O)Nc2ccccc2Cl)c1	none
O=C1C=C(c2ccc3c(c2)OCO3)CC(c2ccc3c(c2)OCO3)C1 (centres undefined)	none (no result: VHR inh abs, 3CLpro inhibitor, PrPC surface inh, BJeLR viability)
CC(C)(C)NS(=O)(=O)c1ccc(CCC(=O)Nc2ccc3c(c2)OCCO3)cc1	VHR inh abs 51
CCCCn1nc2cc(C(=O)NC(C)C3CCCCC3)ccc2c1OCC (centres undefined)	none (no result: VHR inh abs, 3CLpro inhibitor, PrPC surface inh, BJeLR viability)
C#CCOCCOCCOCCNc1nc(N2CCN(C(=O)C(CCCCN)n3cc(CCCC)nn3)CC2)nc(N2CCN(C(=O)C(C(C)O)n3cc(CCCCN)nn3)CC2)n1 (centres undefined)	none (no result: VHR inh abs, 3CLpro inhibitor, PrPC surface inh, BJeLR viability)
Cc1cc(C(=O)CCl)c(C)n1CCc1ccc(Cl)cc1	Sa ugtP lethal 97, RN4220 kill 93
O=C(O)C1CCCCC1C(=O)Nc1ncc([N+](=O)[O-])s1 (centres undefined)	none (no result: VHR inh abs, 3CLpro inhibitor, PrPC surface inh, BJeLR viability)
COc1ccccc1OS(=O)(=O)c1ccc(NC(C)=O)cc1	none
CCC(NC(=O)NC1=NCCS1)(C(F)(F)F)C(F)(F)F	VHR inh abs 57
Oc1c(Br)cc(Br)cc1Br	none (no result: VHR inh abs, 3CLpro inhibitor, BJeLR viability)
O=C(COc1ccc(Cl)cc1)Nc1ncc([N+](=O)[O-])s1	Sa ugtP lethal 98.3, RN4220 kill 100.0
Cc1cc(C)c(C)c(S(=O)(=O)NCc2cccnc2)c1C	none
CC[C@@]1(O)C(=O)OCc2c1cc1n(c2=O)Cc2cc3c(N)cccc3nc2-1	BJeLR viability 78 (no result: 3CLpro inhibitor)
C[C@@]12C(=O)N(c3cccc(Br)c3)C(=O)N1C(c1ccc(Cl)cc1)C1C(=O)N(C3CCCCC3)C(=O)C12 (some centres undefined)	none (no result: VHR inh abs, 3CLpro inhibitor, PrPC surface inh, BJeLR viability)
CCC(C)NC(=O)NCc1ccccc1F (centres undefined)	VHR inh abs 56.3
C=C1CC2C3CCc4cc(OC)ccc4C3CC[C@]12C (some centres undefined)	Sa ugtP lethal 88.6 (no result: VHR inh abs, 3CLpro inhibitor, PrPC surface inh, BJeLR viability)
C=C(Br)CN1C(Cc2ccccc2)C(O)[C@@]23C=CC(CC2S1(=O)=O)O3 (some centres undefined)	none (no result: VHR inh abs, 3CLpro inhibitor, PrPC surface inh, BJeLR viability)
c1csc(CN2CCNCC2)c1	VHR inh abs 56
OCCN(Cc1ccccc1)c1ncnc2sccc12	VHR inh abs 51.1
C=C1C(=O)O[C@H]2C[C@@H](C)[C@@H]3C=CC(=O)[C@@]3(C)C[C@H]12	PrPC surface inh 26.1 (no result: 3CLpro inhibitor, Sa ugtP lethal, RN4220 kill)
Cc1cccc(NC(=O)COc2ccc(C=Cc3[nH]c(=O)[nH]c(=O)c3[N+](=O)[O-])cc2)c1	none (no result: VHR inh abs, 3CLpro inhibitor, PrPC surface inh, BJeLR viability)
O=C1Nc2ccccc2Nc2ccc([N+](=O)[O-])cc21	none
COC(=O)C1=C(c2ccccc2OCc2ccccc2)CC2CCC1N2C(=O)NCc1ccccc1 (centres undefined)	none (no result: VHR inh abs, 3CLpro inhibitor, PrPC surface inh, BJeLR viability)
